# FGF22 binding: binders of human FGF22 protein, primary screen, FGF22 synaptogenesis inhibitor project, biophysical, thermal shift, single point; Fibroblast growth factor 22 (Homo sapiens), Q9HCT0; recombinant FGF22 thermal shift, SYPRO orange fluorescence; percent of sucrose octasulfate shift, DMSO zero; activity (Tm shift, normalised), % at 9.99 µM; hit rate 1.5% among 340,000;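 active means mean Tm shift, scaled 0 neutral to 100 positive control, at about 1.3% or above, every replicate too, limit read from the data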
# ERAP1 HTS inh: human ERAP1 aminopeptidase inhibitors, primary screen, biochemical, single point, plate reader | recombinant ERAP1, Leu-AMC fluorescence, 60 min | inhibition, % at 10.7 µM | hit rate 0.15% among 340,000 | AID 652197, 2013;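 active means mean replicate inhibition of at least 30%, or all replicates individually reaching that 30% level; inactive means mean below 30% and not every replicate reaching it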;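 further: 0% = neutral control wells and 100% = L-leucinethiol positive control wells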
# Casp6 inh: human caspase-6 inhibitors, primary screen, biochemical, VEID-R110 fluorescence, single point, set 2; P55212; purified caspase-6, Z-VEID-R110 cleavage fluorescence; inhibition, % at 12.5 µM; hit rate 0.53% among 350,000;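 active means mean inhibition across replicates at least about 35%, with every replicate also reaching that limit, limit read from the data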;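 further: 0% = median of neutral control wells and 100% = no fluorescence left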
# GSIS activator: GLuc luminescence reporter in INS-1E cells, primary screen for activators of glucose-dependent secretion of insulin | INS-1E GLuc reporter insulin secretion, 2-3 h | activation, % at 16.6 µM | hit rate 0.61% among 370,000 | AID 743287, 2014;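 active means lowest replicate activation of at least 40%, so every replicate reaches that level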;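 further: 0% = median of neutral control wells and 100% = median of IBMX positive control wells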
# SIRT5 inh: SIRT5 desuccinylase inhibitors, primary screen, biochemical, fluorescence imaging, single point, set 5 | Purified SirT5, succinyl-peptide AMC, trypsin-coupled fluorescence | hit rate 1.1% among 330,000 | AID 652115, 2013 | inhibition, % at 15 µM; in the data active means inhibition above about 15%
# * marks the source's active call; other numbers are inactive results; nt = not tested or not shown; ! = repeats disagree. Rows were chosen to be rich in hits. Some 3.3% of all compounds tested hit in one or more screens of this group.
SMILES,FGF22 binding,ERAP1 HTS inh,Casp6 inh,GSIS activator,SIRT5 inh
CC(C)(C)c1nc2ccc(Cl)cn2c1CC1CCCCC1,-0.1,-2.5,2.1,52.7*,-4.0
COc1ccc(S(=O)(=O)Nc2ccc3c(c2)C(=O)N([C@H](C)CO)C[C@H](C)[C@H](CN(C)Cc2ccc4c(c2)OCO4)O3)cc1,-0.2,-0.8,2.7,-4.3,16.3*
CC(=O)NN1C(=O)/C(=C\c2ccc(Br)o2)SC1=S,0.3,0.7,50.5*,-3.2,-0.9
CCc1ccc(NC(=O)c2[nH]c(C)c(C(C)=O)c2C)cc1,42.9,-2.8,-1.5,-6.9,-3.9
Cc1noc(C)c1S(=O)(=O)Nc1ccc2c(c1)CC(=O)N([C@@H](C)CO)C[C@H](C)[C@H](CN(C)Cc1ccc(C(=O)O)cc1)O2,0.0,-0.8,-0.1,10.5,0.3
CSc1nnc(-c2cc[n+](C)cc2)n1CCO,0.5,101.5*,-4.0,7.4,-5.0
CCNC(=O)C[C@@H]1CC[C@H]2[C@@H](COC[C@H](O)CN2C(=O)c2cccnc2)O1,0.0,2.4,-0.8,22.6,17.4*
COc1ccc(CNCC(=O)Nc2cc(C)nn2-c2nc(C)cc(C)n2)cc1OC,43.6*,2.0,-2.2,8.8,-0.9
CN(C)CC(=O)N[C@H]1CC[C@@H](CCNC(=O)C2CCCCC2)O[C@@H]1CO,-0.4,0.0,0.3,10.3,5.6
COC(=O)[C@]12CCCCC=C1N(Cc1ccccc1)C(=O)[C@H](CC(=O)NCC13CC4CC(CC(C4)C1)C3)C2,-0.3,nt,54.1*,-8.4,-1.1
CN(C)C(=O)c1cccc(-c2ccccc2[C@H]2[C@@H](C#N)N(C(=O)C3CCCC3)[C@@H]2CO)c1,nt,-0.6,-3.9,-3.5,2.6
Cc1nn(-c2ccccc2)c(N2CCCC2)c1/C=N/O,0.1,2.7,1.6,91.2*,1.1
O=C(NCC1CCCO1)C(=O)N/N=C/c1ccccc1C(=O)O (centres undefined),43.1*,-4.3,-3.2,5.0,4.5
Cc1noc(C)c1S(=O)(=O)Nc1ccc2c(c1)CC(=O)N([C@@H](C)CO)C[C@@H](C)[C@@H](CN(C)C(=O)Nc1ccc3c(c1)OCO3)O2,0.0,nt,nt,-2.4,nt
N#CCCN(Cc1ccccc1)C(=O)c1cccs1,0.1,-1.1,-3.3,40.0*,1.0
O=C(C[C@@H]1CC[C@@H]2[C@H](COC[C@H](O)CN2C(=O)Nc2ccccc2)O1)NCc1ccncn1,-0.1,0.5,-0.5,40.6,-3.5
O=C(CN1C(=O)/C(=C\c2ccco2)SC1=S)Nc1ccc(O)cc1C(=O)O,nt,13.6,73.1*,21.0,48.5*
C[C@@H]1CCCCO[C@@H](CN(C)Cc2ccc(Cl)c(Cl)c2)[C@@H](C)CN([C@H](C)CO)C(=O)c2cc(NS(=O)(=O)c3cccs3)ccc2O1,-0.6,-2.8,-1.7,-7.6,10.5
CCc1nnc(NC(=O)C(c2ccccc2)c2ccccc2)s1,-0.4,2.5,-3.2,103.2*,2.9
CCOC(=O)Cn1cc(C#N)c2cccc(CC)c21,0.2,-3.6,-0.6,4.5,23.9*
O=C(c1ccccc1F)N1C[C@H]2[C@@H](c3ccccc31)[C@H](CO)N2C(=O)c1cccnc1,-0.2,4.5,-3.3,-9.1,6.3
C[C@@H]1CN([C@H](C)CO)S(=O)(=O)c2ccc(/C=C/c3ccccc3)cc2O[C@H]1CN(C)C(=O)NC1CCCC1,-0.5,1.0,-1.4,-5.3,15.2*
C/C=C/c1ccc2c(c1)O[C@H](CN(C)C(=O)NC1CCCC1)[C@H](C)CN([C@H](C)CO)S2(=O)=O,-0.3,-0.3,1.9,-14.9,15.8*!
C[C@@H]1CN([C@H](C)CO)C(=O)Cc2cc(NS(=O)(=O)c3ccccc3)ccc2O[C@H]1CN(C)Cc1ccncc1,0.0,0.7,-0.8,-11.1,-4.0
COc1ccc(N(CC(=O)Nc2c(C)cccc2C)S(=O)(=O)c2ccccc2[N+](=O)[O-])c(OC)c1,43.4*,1.7,-0.2,6.3,0.8
CCOC(=O)CSc1nc2c(sc(=S)n2-c2ccc(OCC)cc2)c(=O)[nH]1,0.0,4.9,-0.7,nt,-0.8
O=C(Nc1cccc(N2C(=O)C=CC2=O)c1)c1cccs1,-0.1,32.9*,4.8,12.6,0.1
CCCNC(=O)Nc1ccc2c(c1)OC[C@H](C)N(C(=O)C1CCOCC1)C[C@@H](C)[C@@H](OC)CN(C)C2=O,-0.3,nt,nt,-7.1,1.5
C[C@@H]1CN([C@H](C)CO)C(=O)Cc2cc(NS(=O)(=O)c3cn(C)cn3)ccc2O[C@H]1CN(C)C(=O)Nc1ccc(C(F)(F)F)cc1,0.3,1.5,0.8,13.0,1.2
Oc1ccc(-c2csc(Nc3ccccn3)n2)cc1O,0.2,0.6,30.3,-12.4,0.0
